Laboratory results as given in PubChem BioAssay (NCI).
This is part of a sample that, as a whole, favours compounds with a hit. Of some 83,000 tested, about 20% had one in any assay.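 Activity criterion: percent growth below 10, measured after cells in 96-well plates were exposed to a single compound concentration for 48 hours.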 Calls of active or inactive are those of the source.

Experiments:
Assay in all cases: NCI-60 one-dose screen, 48 h (100 = growth as untreated, 0 = no growth, -100 = all killed)
[1] = tested on: NCI-H522 lung; details: 10 µM unless noted
[2] = tested on: A549/ATCC NSCLC; details: 10 µM unless noted
[3] = tested on: HT29 colon; details: 10 µM unless noted
[4] = tested on: PC-3 prostate; details: 10 µM unless noted
[5] = tested on: SN12C renal; details: 10 µM unless noted
[6] = tested on: TK-10 renal; details: 10 µM unless noted
[7] = tested on: CAKI-1 renal; details: 10 µM unless noted
[8] = tested on: SR leukemia; details: 10 µM
[9] = tested on: RPMI-8226 leukemia; details: 10 µM unless noted
[10] = tested on: OVCAR-4 ovarian; details: 10 µM unless noted
[11] = tested on: SK-OV-3 ovarian; details: 10 µM unless noted
[12] = tested on: HS 578T breast; details: 10 µM unless noted
[13] = tested on: BT-549 breast; details: 10 µM
[14] = tested on: HCT-116 colon; details: 10 µM unless noted
[15] = tested on: COLO 205 colon; details: 10 µM
[16] = tested on: SNB-75 CNS; details: 10 µM unless noted
[17] = tested on: A498 renal; details: 10 µM unless noted
[18] = tested on: EKVX NSCLC; details: 10 µM unless noted

Measured: growth

CC1(C)N=C(N)N=C(N)N1c1cccc(C(=O)Nc2cccc(S(=O)(=O)F)c2)c1
inactive: [1] 99.8% | [2] 104% | [3] 109% | [4] 97.1% | [5] 101% | [6] 108% | [7] 98.8% | [8] 104% | [9] 95.5% | [10] 100% | [11] 117% | [12] 92.7% | [13] 107% | [14] 101%

O=S(=O)(Cl)c1ccccc1 (tested in a mixture with another compound)
inactive: [1] 89.1% | [2] 102% | [15] 105% | [3] 101% | [16] 95.4% | [4] 103% | [5] 102% | [6] 105% | [7] 109% | [17] 85% | [8] 104% | [9] 96.6% | [10] 106% | [11] 102% | [13] 99.5% | [14] 99.4%

COP(=S)(OC)Oc1ccc(SC)c(C)c1
inactive: [1] 94.8% | [15] 101% | [3] 103% | [16] 89.6% | [4] 85.9% | [18] 106% | [5] 100% | [6] 124% | [17] 94.3% | [12] 110% | [13] 83.9% | [14] 103%

[Br][Pb]([c]1ccccc1)([c]1ccccc1)[c]1ccccc1
active: [1] -92.3% | [2] -99.2% | [15] -98.7% | [3] -73.4% | [16] -100% | [18] -91.1% | [5] -83.7% | [6] -100% | [7] -100% | [17] -100% | [8] -37.8% | [9] -29.8% | [10] -100% | [11] -100% | [14] -100%

C1CN1c1nc(N2CC2)nc(N2CC2)n1
inactive: [3] 44.9% | [4] 45.2% | [18] 86.3% | [5] 51.7% | [17] 57.9% | [9] 29.3% | [11] 38.1% | [12] 72.3% | [13] 46.1% | [14] 42.6%
active: [1] -12.1% | [16] -17.6% | [7] 6.72% | [8] 6.79%

C[C@]12CC[C@@H]3c4ccc(OC(=O)Cc5ccc(N(CCCl)CCCl)cc5)cc4CC[C@H]3[C@@H]1CC[C@@H]2OC(=O)Cc1ccc(N(CCCl)CCCl)cc1
inactive: [1] 134% | [15] 104% | [3] 117% | [16] 84.7% | [4] 84.8% | [18] 110% | [6] 120% | [7] 101% | [17] 121% | [8] 106% | [9] 123% | [10] 111% | [11] 126% | [12] 120% | [14] 104%

CC(=O)O[C@H]1CC[C@H]2[C@@H]3CC[C@H]4CC=C(C)C[C@]4(C)[C@H]3CC[C@]12C
inactive: [1] 92.4% | [2] 107% | [15] 110% | [3] 98.4% | [16] 110% | [4] 99.3% | [18] 116% | [5] 101% | [6] 108% | [7] 50.7% | [17] 104% | [9] 109% | [10] 104% | [11] 102% | [12] 109% | [13] 107% | [14] 103%

CC1(C)N=C(N)N=C(N)N1c1ccc(CCCCc2ccc(Cl)cc2S(=O)(=O)F)c(Cl)c1
inactive: [15] 15.9% | [3] 11.4% | [16] 51.9% | [4] 21.3% | [5] 23.4% | [6] 30.3% | [7] 20.6% | [17] 54.7% | [9] 17.8% | [10] 50.3% | [11] 44.2% | [12] 65.5% | [13] 37% | [14] 14.9%
active: [1] 3.95%

N#CC1=C(N)Oc2cc3c(cc2C1c1cccs1)OCO3 (configuration not stated)
active: [1] -26% | [17] 7.63% | [11] 7.21%
inactive: [4] 24% | [18] 53.7% | [5] 52.7% | [6] 56.1% | [7] 43.4% | [8] 16.2% | [9] 24.9% | [10] 52.8% | [12] 24.6% | [13] 44.6% | [14] 21.2%

CNC(C)Cc1ccccc1 (configuration not stated) (tested in a mixture with another compound)
inactive: [1] 82.4% | [15] 102% | [3] 107% | [16] 100% | [4] 92.8% | [6] 92.8% | [7] 102% | [17] 92.5% | [8] 108% | [9] 90.4% | [10] 104% | [11] 92.8% | [14] 100%

CCC(C)[C@H]1O[C@]2(C=C[C@@H]1C)C[C@@H]1C[C@@H](C/C=C(\C)[C@@H](OC3C[C@H](OC)C(O[C@H]4C[C@H](OC)[C@@H](O)[C@H](C)O4)[C@H](C)O3)[C@@H](C)/C=C/C=C3\CO[C@@H]4[C@H](O)C(C)=C[C@@H](C(=O)O1)[C@]34O)O2 (some centres not stated)
inactive: [18] 14.6% | [6] 13.7% | [10] 16.4% | [11] 12.6%
active: [1] -28.8% | [2] 6.21% | [15] -64.5% | [3] -63.6% | [16] 3.26% | [4] -5.32% | [5] 1.84% | [8] -28.1% | [12] -13% | [13] -39.1% | [14] -81.1%

O=C1NC(=O)C(CN2C(=O)C3(c4ccccc42)[C@H](Cl)C(=O)N3c2ccccc2)C(=O)N1 (some centres not stated)
inactive: [1] 51.4% | [15] 102% | [3] 98.3% | [16] 52.7% | [4] 83.6% | [18] 79.3% | [5] 97.4% | [7] 85.7% | [8] 15.2% | [9] 63.1% | [10] 97.6% | [11] 83.1% | [12] 71% | [13] 72.3% | [14] 79.9%

CCN(CC)c1ccc(C=C2C(=O)NC(=S)NC2=O)cc1
inactive: [1] 86.5% | [15] 104% | [18] 99.5% | [7] 91.8% | [17] 97.5% | [10] 90.9% | [12] 88.6%
active: [8] -50.8% | [9] -18.9%

O=C(CCCN1CCC2(CC1)C(=O)NCN2c1ccc(F)cc1)c1ccc(F)cc1
inactive: [1] 87.5% | [15] 124% | [3] 111% | [16] 92.4% | [4] 101% | [18] 135% | [5] 98% | [6] 102% | [7] 121% | [8] 99.2% | [9] 101% | [10] 108% | [11] 98.4% | [12] 133% | [13] 97.3% | [14] 88.6%

CC(=O)C1CCC2C3CC=C4CC(OC(=O)Cc5ccc(N(CCCl)CCCl)cc5)CCC4(C)C3CCC12C (configuration not stated)
inactive: [1] 80% | [2] 131% | [3] 83.2% | [4] 86.2% | [18] 83.1% | [6] 113% | [17] 105% | [8] 52.7% | [9] 73.2% | [11] 112% | [12] 126% | [13] 92% | [14] 93.7%

Cc1cc(NC(=O)CCc2ccc(N3C(N)=NC(N)=NC3(C)C)cc2)ccc1S(=O)(=O)F
active: [1] -17.2% | [8] -23.7% | [9] -24.6%
inactive: [3] 24.7% | [18] 58.8% | [5] 32.8% | [6] 14.1% | [10] 62.1% | [11] 67.3% | [12] 74.7% | [14] 18.3%

CC12CCC(=O)C=C1CCC1C2CCC2(C)C(C(=O)COC(=O)Cc3ccc(N(CCCl)CCCl)cc3)CCC12 (configuration not stated)
inactive: [1] 81.9% | [15] 88.5% | [16] 83.3% | [4] 36.1% | [18] 53.1% | [5] 73.2% | [6] 112% | [7] 27.4% | [9] 46.4% | [10] 91% | [12] 82.4% | [14] 82.4%
active: [8] -2.48%

CC(C)[C@]12O[C@H]1[C@@H]1O[C@]13[C@]1(O[C@H]1C[C@H]1C4=C(CC[C@@]13C)C(=O)OC4)[C@@H]2OC(=O)OC(C)(C)C
active: [1] -34.3% | [16] -60.5% | [18] -22.4% | [6] 5.21% | [17] -36.6% | [8] 3.66% | [13] -12.2% | [14] 4.76%
inactive: [2] 16.7% | [4] 19.8% | [5] 20% | [9] 20.6% | [11] 43.6%

CCCCCCCCCCCCOc1ccc(C(=O)Oc2ccc(CSP3(=O)OCC4OC(n5cnc6c(N)ncnc65)C(F)C4OP(=O)(O)OCC4OC(n5ccc(=O)[nH]c5=O)C(F)C4O3)cc2)cc1 (configuration not stated)
inactive: [1] 69.4% | [2] 98.3% | [3] 78.8% | [16] 107% | [4] 100% | [18] 107% | [6] 77.5% | [17] 71.3% | [8] 25.1% | [9] 72.2% | [10] 54.2% | [11] 110% | [12] 117% | [13] 81.6% | [14] 83.2%

O=C1NC(=S)NC(=O)C1=Cc1ccccc1
inactive: [1] 117% | [2] 101% | [15] 103% | [3] 139% | [4] 96.3% | [18] 111% | [5] 106% | [7] 95% | [8] 121% | [9] 130% | [12] 95.9% | [14] 107%
